# Vaccinia Venus: qHTS for Stage-Specific Inhibitors of Vaccinia Orthopoxvirus: Venus Reporter Primary qHTS. 330,000 compounds, 0.46% hits. Potency, µM (top dose mostly 36.5 µM), for the others: at the highest dose activity change, negative = inhibition, most hits filed as inhibitors. Vaccinia virus Venus reporter expression, fluorescence; calls by dose curve; tested in A549 cells; further: potency means the concentration at half of the fitted maximal effect; on the % scale 0 is the no-effect control and ±100 the full control effect; nearly all actives have a fitted effect of over 30% in size
# Shiga toxin inh: A qHTS for Small Molecule Inhibitors of Shiga Toxin | Vero cells, Shiga toxin protein synthesis inhibition reporter | 290,000 compounds, 9.2% hits | inhibition, % at 38.7 µM | AID 2315, 2010; in the data active means inhibition mostly above about 28%, no sharp cut-off; inactive means mostly below about 43%; further: 0% is about no effect
# MARV entry inh: qHTS for inhibitors of binding or entry into cells for Marburg Virus; Marburg virus pseudotyped entry inhibition, cell reporter; Potency, µM (doses to about 37.8 µM), without a hit: top-dose activity change, negative = inhibition, usual class: inhibitors; 300,000 compounds, 1.8% hits; AID 540276, 2011; calls by dose curve; tested in HEK293 cells; further: potency means the concentration at half of the fitted maximal effect; on the % scale 0 is the no-effect control and ±100 the full control effect
# Lassa entry inh: qHTS for Inhibitors of binding or entry into cells for Lassa Virus; Lassa virus pseudotype entry inhibition, cell reporter; Potency, µM (series often up to 37.9 µM), inactives show top-dose activity change, negative = inhibition, most hits filed as inhibitors; 300,000 compounds, 1.2% hits; AID 540256, 2011; calls by dose curve; tested in HEK293 cells; further: potency means the concentration at half of the fitted maximal effect; on the % scale 0 is the no-effect control and ±100 the full control effect; nearly all actives have a fitted effect of over 50% in size
# CHX counter: Cycloheximide Counterscreen for Small Molecule Inhibitors of Shiga Toxin; cell reporter, cycloheximide protein synthesis inhibition counterscreen; 300,000 compounds, 12% hits; max response, %; AID 2314, 2010; in the data active means max response mostly above about 13%, no sharp cut-off; inactive means mostly below about 14%; further: read at 38.3 µM for the half of the compounds with a filed dose; 0% is about no effect
# VACV mCherry inh: qHTS for Stage-Specific Inhibitors of Vaccinia Orthopoxvirus: mCherry Reporter Primary qHTS; Vaccinia virus mCherry reporter infection, fluorescence; Potency, µM (highest dose often 36.5 µM), for inactives: top-dose activity change, negative = inhibition, actives largely listed as inhibitors; 310,000 compounds, 0.63% hits; calls by dose curve; tested in A549 cells; further: potency means the concentration at half of the fitted maximal effect; on the % scale 0 is the no-effect control and ±100 the full control effect; nearly all actives have a fitted effect of over 35% in size
# Numbers without * were called inactive; i = inactive; ? = inconclusive; . = no result shown; ! = a repeat was not active; [ ] = dose if it differs, or a comment. This is one part of a sample in which hits are shown more often than they occur.
SMILES,Vaccinia Venus,Shiga toxin inh,MARV entry inh,Lassa entry inh,CHX counter,VACV mCherry inh
CCc1c(C)nc(SCC(=O)Nc2ccc(Br)cc2)[nH]c1=O,-12%,-11,.,.,-6,i
Cn1ccnc1CN1CCN(C(=O)c2cc(COc3ccc(F)c(F)c3)on2)CC1,-10%,-13,?,2%,15,-14%
Cc1ccc(NC(=O)CN2C(=O)S/C(=C\c3cc(C)n(-c4ccc(C(=O)O)cc4)c3C)C2=O)cc1,-6%,11,-10%[46.1 µM],0%[46.1 µM],5,i
O=C(/C=C/c1ccccc1Cl)Nc1nc(-c2cccs2)ns1,-20%,.,5%[46.1 µM],?,.,-10%
Nc1[nH]c(=S)[nH]c(=O)c1N,-7%,.,.,.,.,-14%
C=C1CC2C(CCC3(C)C2CCC3(O)C(C)=O)C2(C)CCC(=O)C=C12 (stereo not drawn),?,-15,?,5.6µM*,-3,-12%
COc1ccc2[nH]c3c4c(ccc3c2c1)C(=O)C=CC4=O,.,89*,.,.,38*,.
O=C1c2ccccc2C(=O)c2c1cccc2N1CCCC1,-1%,56*,?,13%,43*,i
Cc1ccc(NC(=O)NC(=O)N(C(C)C)S(=O)(=O)c2ccc(C)cc2)cc1,-14%,31,.,.,23*,-15%
CCn1cc(Cl)c(C(=O)Nc2cc(C(=O)OC)cc(C(=O)OC)c2)n1,-7%,-8,?,-6%,-4,-3%
N#Cc1nc(-c2ccc(OCc3ccccc3)cc2)oc1NCc1ccco1,-4%,4,?,5%,-5,.
CCn1cc(Br)c(C(=O)NN)n1,-6%,71,?,5%,58*,-15%
CS(=O)(=O)Nc1ccc(-c2cn3cccnc3n2)cc1,.,43*,.,.,21*,.
Cc1ccccc1NC(=O)Nc1nnc(N2CCCCCC2)s1,-6%,.,-12%[46.1 µM],-26%[46.1 µM],.,-5%
COc1ccc(COC(=O)N/N=C(\C)CC(=O)Nc2c(C)cc(C)cc2C)cc1,-14%,9,12%[46.1 µM],7.3µM*,-2,-2%
O=C(Nc1cccc(-c2cn3c(n2)SCC3)c1)c1ccc2c(c1)OCO2,-2%,116*,?,-4%,31,-2%
COC(=O)c1c(-c2ccc(Cl)cc2)noc1N1CCN(c2ccccc2OC)CC1,-10%,.,.,17%[46.1 µM],.,4%
C=C(C)C1Cc2c(ccc(C(=O)O)c2O)O1 (stereo not drawn),14%,.,.,.,.,6%
O=C(NC(=S)Nc1ccc(-c2ccc(CO)o2)cc1)c1cccs1,-11%,67*,-2%[46.1 µM],1%,46*,i
C=CCNc1nc(NCc2ccc(NC(C)=O)cc2)c2sc(-c3ccccc3)cc2n1,16µM*,.,.,.,.,-5%
O=C(Nc1cnn(Cc2ccccc2)c1)c1nc2ncccn2n1,-9%,46*,1%,1%,38*,.
Nc1c(-c2ccccc2)cnc2c(-c3ccccc3)cnn12,.,130*,.,.,52*,.
Cc1ccc(CN(Cc2cc3cccc(C)c3[nH]c2=O)C(=S)NCCCN(C)C)cc1,-22%,-20,4.5µM*,-12%,-3,-16%
CSc1nnc(C(C)(C)C)c(=O)n1N/C=C1\C(=O)CCC2=C1CCCC2,.,.,3%[46.1 µM],.,.,.
O=C(Cn1cnc2ccccc2c1=O)c1ccc2c(c1)OCCO2,-2%,70*,?,?,50*,.
SMILES,Vaccinia Venus,Shiga toxin inh,MARV entry inh,Lassa entry inh,CHX counter,VACV mCherry inh
OC(CN1CCCCC1)Cn1c2ccc(Cl)cc2c2cc(Cl)ccc21 (stereo not drawn),?,3,10µM*,-29%,-3,?
COc1cccc(-c2nc3cc(SC)ccc3cc2CN(C(=O)c2sccc2C)C2CC2)c1,-14%,.,.,.,.,i
Cc1ccc(CNc2ccc(N3C(=O)CCCC3=O)cc2[N+](=O)[O-])cc1,-17%,-8,1%,10%,-2,-8%
Cc1nn(CCCC(=O)NCc2ccccc2)c(=O)c2c1sc1ccccc12,-6%,.,?,?,.,-13%
COC(=O)c1[nH]c2ccc(Br)cc2c1NC(=O)CN1CCN(C2CCCCC2)CC1,.,-28,6.5µM*,?,-9,.
CN(C)S(=O)(=O)c1ccc(NC(=O)CSc2nc3ccccc3n2-c2ccccc2)cc1,-21%,-6,?,18µM*,-3,?
CCOc1ccc(-n2c(C)cc(C(=O)CCl)c2C)cc1,-9%,-6,?,10µM*,14,-30%
Cc1ccnc2nc(C(=O)Nc3ccc4c(c3)OCO4)nn12,-3%,75*,?,?,27*,-17%
CCc1c(C)sc(NC(=O)c2cccs2)c1C(=O)OC(C)C,-21%,-6,9.2µM*,?,-1,-27%
O=C(NC1CCCCC1)c1cc2ccccc2cc1O,-20%,34*,-19%,2%,24*,?
CCOc1ccc(C(=O)Nc2cccc([N+](=O)[O-])c2)cc1Br,?,16,?,19%,20*,-8%
O=C1C2C3CCC(C3)C2C(=O)N1Cc1ccco1 (stereo not drawn),6%,7,1%,-10%,-1,-12%
Cc1ccc(-n2c(C)nc3oc4ccccc4c(=O)c3c2=O)cc1,.,121*,?,?,47*,.
CCC(=O)N1CCc2cc(Br)cc(S(=O)(=O)CCC(=O)NCc3ccc(Cl)cc3)c21,1%,.,-9%[46.1 µM],?,.,-12%
CCOC(=O)c1ccc(NC(=O)CSC(=S)N2CCOCC2)cc1,-6%,-14,.,.,3,i
O=C(NCC(=O)N1CCCCC1)c1ccc(Br)o1,-12%,-22,40%,2%,1,-25%
O=C(c1cccs1)N1C[C@@H](O)[C@@H](n2cc(-c3ccc(F)cc3)nn2)C[C@@H]1c1ccc(Cl)cc1,.,.,.,-13%[46.1 µM],.,.
c1ccc(-c2ccc(C3=Nn4c(Cn5nnc6ccccc65)nnc4SC3)cc2)cc1,-23%,-23,?,11µM*,-1,.
CCc1nc(Oc2cccc(F)c2)c2oc3ccccc3c2n1,-2%,.,.,0%[46.1 µM],.,-4%
COc1ccc(/C(N)=N/OC(=O)CSc2ccccc2)cc1OC,-13%,68,24%[46.1 µM],11%,55*,-13%
CCOc1ccc(C(=O)NCC(=O)N2CCN(c3ccccc3O)CC2)cc1,-7%,-4,-13%[46.1 µM],-13%[46.1 µM],-1,?
CC(C)CCNC(=O)C1CCN(c2nc3ccc(Cl)cc3[nH]2)CC1,-17%,.,.,7%[46.1 µM],.,i
